# Measured values from PubChem BioAssay (EPA / NIEHS).
# Records with an inconclusive call do not appear. Activity calls are given as the source filed them. Rule for the calls: active = hit-call score of the fitted dose curve at least 0.9, where 1 is the maximum; inconclusive = response in the unintended direction; inactive = score below 0.9.
# Assays:
# [1] = biological target: Caspase-3 (Homo sapiens) (UniProt P42574); assay: NVS_ENZ_hCASP3: NovaScreen (NVS) Enzymatic Assay for human Caspase 3 (CASP3) (AID 2283139)
# Procedure, shortened: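 Single-concentration screening at 25 uM in duplicate, with concentration-response follow-up to a 50 uM maximum for chemicals passing the threshold. Caspase-3 (human, E. coli-expressed) activity was read as substrate fluorescence after 1 h, with loss of signal relative to DMSO.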
# [2] = biological target: human AKT serine/threonine Kinase 2 (AKT2), AKT2 (gene 208) (UniProt P31751); assay: NVS_ENZ_hAKT2: NovaScreen (NVS) Enzymatic Assay for human AKT serine/threonine Kinase 2 (AKT2) (AID 2283141)
# Procedure, shortened: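 Cell-free fluorescence/electrophoretic mobility shift readout of recombinant human AKT2 activity, 1 h after chemical dosing. Duplicate primary screen at 25 uM, then singleton concentration-response up to 50 uM; loss of signal versus DMSO baseline.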
# Chain of human AKT serine/threonine Kinase 2 (AKT2), AKT2 (gene 208) (P31751 whole entry, looked up): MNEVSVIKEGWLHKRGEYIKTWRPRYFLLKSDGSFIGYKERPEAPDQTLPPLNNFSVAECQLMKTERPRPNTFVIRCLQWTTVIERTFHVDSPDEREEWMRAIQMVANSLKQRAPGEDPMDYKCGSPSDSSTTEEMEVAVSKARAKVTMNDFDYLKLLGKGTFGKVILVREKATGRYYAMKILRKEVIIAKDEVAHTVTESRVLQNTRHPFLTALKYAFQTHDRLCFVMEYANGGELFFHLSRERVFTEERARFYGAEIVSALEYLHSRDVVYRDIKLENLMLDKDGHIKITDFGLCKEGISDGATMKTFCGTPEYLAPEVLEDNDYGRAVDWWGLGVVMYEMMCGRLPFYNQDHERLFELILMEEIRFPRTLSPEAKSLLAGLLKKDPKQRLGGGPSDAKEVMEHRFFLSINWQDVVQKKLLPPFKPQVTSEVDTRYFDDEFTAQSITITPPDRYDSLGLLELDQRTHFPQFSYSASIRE
# Chain of Caspase-3 (Homo sapiens) (P42574 whole entry, looked up): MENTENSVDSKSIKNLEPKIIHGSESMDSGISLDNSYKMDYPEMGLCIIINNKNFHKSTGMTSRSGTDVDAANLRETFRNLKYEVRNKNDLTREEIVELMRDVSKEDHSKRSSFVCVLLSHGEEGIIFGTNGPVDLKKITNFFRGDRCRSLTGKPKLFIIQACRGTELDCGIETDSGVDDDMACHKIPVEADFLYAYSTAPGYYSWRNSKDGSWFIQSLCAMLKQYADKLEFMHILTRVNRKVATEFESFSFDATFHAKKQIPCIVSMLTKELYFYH
smiles,measurement,setting,value
CCN(Cc1cccc(S(=O)(=O)O)c1)c1ccc(C(=C2C=CC(=[N+](CC)Cc3cccc(S(=O)(=O)O)c3)C=C2)c2ccccc2S(=O)(=O)[O-])cc1,outcome,[1],inactive
CCOC(=O)O[C@H](C)OC(=O)c1ccc2c(c1)cc(C(=O)NC1CCN(C(C)C)CC1)n2Cc1cc(-c2ccc(Cl)s2)on1,AC50,[2],23.6 µM (active)
CCCCCCCCOC(=O)c1cc(O)c(O)c(O)c1,outcome,[2],inactive
